Measurements taken from PubChem BioAssay AID1159580 (chemical genetic matrix, 2015).
About 2,000 (36%) of roughly 5,500 compounds were called active. Roughly 18% stayed inconclusive and do not appear here. No stated cut-off is given here; in the data, active means normalized growth mostly below about 0.91 (no sharp cut-off); inconclusive means no clear call, values can overlap the other calls; inactive means mostly above about 0.92. The list shows a part of the results.

Experiment: chemical genetic growth profiling, strain panel (AID 1159580);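 further: tested at 20 µM; growth read once vehicle control cultures reached saturation at 30 °C; 1 = growth at the plate median or of vehicle wells; lower values mean less growth of the strain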
Conditions: growth OD

Measured: normalized growth

CC(=O)O[C@H]1C[C@@]2(C)[C@H](c3ccoc3)OC(=O)[C@H]3O[C@]32[C@@]2(C)C1[C@]1(C)C(C[C@H]2OC(C)=O)C(C)(C)[C@H](OC(C)=O)C[C@@H]1OC(C)=O (some centres undefined)
inactive: S. cerevisiae deletion strains, locus YJL168C, strain set2, active compounds read low 0.99 | S. cerevisiae deletion strains, locus YJL187C, strain SWE1 (second series), active compounds read low 0.976 | S. cerevisiae deletion strains, locus YJR043C, strain POL32, active compounds read low 0.974 | S. cerevisiae deletion strains, locus YKL009W, strain mrt4, active compounds read low 0.912 | S. cerevisiae deletion strains, locus YKL068W, active compounds read low 0.978 | S. cerevisiae deletion strains, locus YKL085W, strain MDH1 (second series), active compounds read low 0.973 | S. cerevisiae deletion strains, locus YKL085W, strain MDH1, active compounds read low 0.973 | S. cerevisiae deletion strains, locus YKL160W, strain elf1, active compounds read low 1.05 | S. cerevisiae deletion strains, locus YKR001C, strain vps1, active compounds read low 0.982 | S. cerevisiae deletion strains, locus YKR026C, strain gcn3, active compounds read low 0.978 | S. cerevisiae deletion strains, locus YKR091W, strain srl3, active compounds read low 0.995 | S. cerevisiae deletion strains, locus YLL001W, strain dnm1, active compounds read low 0.977 | S. cerevisiae deletion strains, locus YLL026W, active compounds read low 0.974 | S. cerevisiae deletion strains, locus YLL041C, strain sdh2, active compounds read low 0.998 | S. cerevisiae deletion strains, locus YLR027C, strain aat2, active compounds read low 0.965 | S. cerevisiae deletion strains, locus YLR039C, strain RIC1, active compounds read low 0.959 | S. cerevisiae deletion strains, locus YLR058C, strain SHM2, active compounds read low 0.978 | S. cerevisiae deletion strains, locus YLR102C, strain apc9, active compounds read low 0.979 | S. cerevisiae deletion strains, locus YLR221C, strain rsa3, active compounds read low 0.987 | S. cerevisiae deletion strains, locus YLR258W, strain gsy2, active compounds read low 1.02 | S. cerevisiae deletion strains, locus YLR262C, strain YPT6 (second series), active compounds read low 1.03 | S. cerevisiae deletion strains, locus YLR268W, strain sec22, active compounds read low 0.975 | S. cerevisiae deletion strains, locus YLR320W, strain mms22, active compounds read low 0.999 | S. cerevisiae deletion strains, locus YLR342W, strain FKS1, active compounds read low 0.995 | S. cerevisiae deletion strains, locus YLR357W, strain rsc2, active compounds read low 1.01 | S. cerevisiae deletion strains, locus YLR370C, strain arc18, active compounds read low 0.961 | S. cerevisiae deletion strains, locus YLR371W, strain rom2, active compounds read low 0.982 | S. cerevisiae deletion strains, locus YLR384C, strain iki3, active compounds read low 1.01 | S. cerevisiae deletion strains, locus YLR418C, strain cdc73, active compounds read low 1.01 | S. cerevisiae deletion strains, locus YML016C, strain PPZ1, active compounds read low 0.984 | S. cerevisiae deletion strains, locus YML032C, strain rad52, active compounds read low 0.977 | S. cerevisiae deletion strains, locus YML120C, strain ndi1, active compounds read low 1.02 | S. cerevisiae deletion strains, locus YML124C, strain tub3, active compounds read low 0.993 | S. cerevisiae deletion strains, locus YMR058W, strain fet3, active compounds read low 0.988 | S. cerevisiae deletion strains, locus YMR078C, strain ctf18, active compounds read low 0.955 | S. cerevisiae deletion strains, locus YMR125W, strain sto1, active compounds read low 1.02 | S. cerevisiae deletion strains, locus YMR129W, active compounds read low 0.985 | S. cerevisiae deletion strains, locus YMR205C, strain PFK2, active compounds read low 1.01 | S. cerevisiae deletion strains, locus YMR223W, strain ubp8, active compounds read low 0.991 | S. cerevisiae deletion strains, locus YMR231W, strain pep5, active compounds read low 0.979 | S. cerevisiae deletion strains, locus YMR263W, strain SAP30, active compounds read low 0.969 | S. cerevisiae deletion strains, locus YMR307W, strain GAS1, active compounds read low 1.05 | S. cerevisiae deletion strains, locus YNL067W, strain RPL9B, active compounds read low 0.996 | S. cerevisiae deletion strains, locus YNL071W, strain lat1, active compounds read low 0.999 | S. cerevisiae deletion strains, locus YNL128W, strain TEP1, active compounds read low 0.971 | S. cerevisiae deletion strains, locus YNL153C, strain GIM3, active compounds read low 0.985 | S. cerevisiae deletion strains, locus YNL209W, strain ssb2, active compounds read low 0.992 | S. cerevisiae deletion strains, locus YNL233W, strain BNI4, active compounds read low 1 | S. cerevisiae deletion strains, locus YNL248C, strain rpa49, active compounds read low 0.984 | S. cerevisiae deletion strains, locus YNL250W, strain rad50, active compounds read low 0.97 | S. cerevisiae deletion strains, locus YNL271C, strain bni1, active compounds read low 0.979 | S. cerevisiae deletion strains, locus YNL298W, strain CLA4, active compounds read low 0.968 | S. cerevisiae deletion strains, locus YNL307C, strain MCK1, active compounds read low 0.991 | S. cerevisiae deletion strains, locus YNL322C, strain KRE1 (second series), active compounds read low 0.985 | S. cerevisiae deletion strains, locus YNR049C, strain mso1, active compounds read low 0.985 | S. cerevisiae deletion strains, locus YNR052C, strain pop2, active compounds read low 0.98 | S. cerevisiae deletion strains, locus YOL006C, strain TOP1, active compounds read low 0.959 | S. cerevisiae deletion strains, locus YOL012C, strain htz1 1.13 | S. cerevisiae deletion strains, locus YOL147C, strain pex11, active compounds read low 0.987 | S. cerevisiae deletion strains, locus YOR001W, strain rrp6, active compounds read low 0.919 | S. cerevisiae deletion strains, locus YOR061W, strain CKA2, active compounds read low 0.966 | S. cerevisiae deletion strains, locus YOR069W, strain VPS5, active compounds read low 0.992 | S. cerevisiae deletion strains, locus YOR070C, strain gyp1, active compounds read low 1 | S. cerevisiae deletion strains, locus YOR080W, strain dia2, active compounds read low 0.963 | S. cerevisiae deletion strains, locus YOR083W, strain WHI5, active compounds read low 1.04 | S. cerevisiae deletion strains, locus YOR106W, strain vam3, active compounds read low 1.03 | S. cerevisiae deletion strains, locus YOR136W, strain idh2, active compounds read low 0.974 | S. cerevisiae deletion strains, locus YOR144C, strain elg1, active compounds read low 0.989 | S. cerevisiae deletion strains, locus YOR184W, strain ser1, active compounds read low 0.966 | S. cerevisiae deletion strains, locus YOR265W, strain rbl2, active compounds read low 0.951 | S. cerevisiae deletion strains, locus YOR270C, strain vph1, active compounds read low 0.879 | S. cerevisiae deletion strains, locus YOR290C, strain snf2, active compounds read low 1.05 | S. cerevisiae deletion strains, locus YOR316C, strain cot1, active compounds read low 0.982 | S. cerevisiae deletion strains, locus YPL051W, strain arl3, active compounds read low 0.995 | S. cerevisiae deletion strains, locus YPL055C, strain LGE1, active compounds read low 0.964 | S. cerevisiae deletion strains, locus YPL078C, strain atp4, active compounds read low 1.05 | S. cerevisiae deletion strains, locus YPL106C, strain sse1, active compounds read low 1.03 | S. cerevisiae deletion strains, locus YPL240C, strain hsp82, active compounds read low 0.986 | S. cerevisiae deletion strains, locus YPR119W, strain clb2, active compounds read low 0.983 | S. cerevisiae deletion strains, locus YPR141C, strain kar3, active compounds read low 0.984 | S. cerevisiae deletion strains, locus YPR163C, strain tif3, active compounds read low 0.989 | S. cerevisiae deletion strains, locus YPR167C, strain met16, active compounds read low 0.984 | S. cerevisiae deletion strains, strain wtn01, active compounds read low 0.94 | S. cerevisiae strains, strain wild type, active compounds read low 0.993
